This is a sample that favours compounds with a hit; in the whole collection about 11% have one here.
USP28 inh – human USP28 deubiquitinase inhibition; purified USP28, Ub-rhodamine cleavage fluorescence, 30 min; Q96RU2; inhibition, % at 25 µM; 47,000 tested, 3% active
Target sequence (Q96RU2 whole entry, looked up): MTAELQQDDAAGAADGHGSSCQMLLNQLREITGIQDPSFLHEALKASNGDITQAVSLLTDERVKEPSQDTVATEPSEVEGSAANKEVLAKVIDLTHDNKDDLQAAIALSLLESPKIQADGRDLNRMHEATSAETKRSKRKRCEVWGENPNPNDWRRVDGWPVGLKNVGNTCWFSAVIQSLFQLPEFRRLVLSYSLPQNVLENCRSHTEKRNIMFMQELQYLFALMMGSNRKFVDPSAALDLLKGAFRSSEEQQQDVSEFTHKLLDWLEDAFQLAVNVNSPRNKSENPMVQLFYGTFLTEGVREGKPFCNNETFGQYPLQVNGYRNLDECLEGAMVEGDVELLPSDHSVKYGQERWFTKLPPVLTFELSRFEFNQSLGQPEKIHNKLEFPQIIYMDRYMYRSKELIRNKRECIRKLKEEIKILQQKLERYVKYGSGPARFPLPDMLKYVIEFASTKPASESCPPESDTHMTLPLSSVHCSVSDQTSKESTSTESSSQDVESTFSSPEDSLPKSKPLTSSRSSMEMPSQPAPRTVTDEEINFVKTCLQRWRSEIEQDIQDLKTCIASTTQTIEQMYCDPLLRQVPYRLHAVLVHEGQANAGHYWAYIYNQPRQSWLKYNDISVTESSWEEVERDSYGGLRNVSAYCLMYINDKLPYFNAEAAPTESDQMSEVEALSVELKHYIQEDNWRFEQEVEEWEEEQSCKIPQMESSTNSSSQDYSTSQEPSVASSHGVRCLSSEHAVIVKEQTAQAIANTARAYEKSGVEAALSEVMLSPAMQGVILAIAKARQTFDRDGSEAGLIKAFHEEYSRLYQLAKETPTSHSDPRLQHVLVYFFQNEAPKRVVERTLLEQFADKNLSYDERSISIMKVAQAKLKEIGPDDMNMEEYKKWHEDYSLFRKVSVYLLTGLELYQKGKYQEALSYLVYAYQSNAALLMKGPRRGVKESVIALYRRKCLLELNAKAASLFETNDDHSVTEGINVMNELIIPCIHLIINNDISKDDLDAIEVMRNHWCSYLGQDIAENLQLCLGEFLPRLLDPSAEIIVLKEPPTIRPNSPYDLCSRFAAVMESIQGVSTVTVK
USP17 block – blocks human USP17 ubiquitin-rhodamine cleavage; 47,000 tested, 6.5% active; AID 1645855; A8MUK1; purified USP17, Ub-rhodamine cleavage fluorescence, 3 h; inhibition, % at 50 µM
USP30 block – blocks human USP30 ubiquitin-rhodamine cleavage | 47,000 tested, 5.3% active | purified USP30, Ub-rhodamine cleavage fluorescence | AID 1645860 | Q70CQ3 | inhibition, % at 25 µM
Active calls of the source: *; i = inactive; . = not tested or not shown. Rule as the data show it: active = inhibition above about 30%; inactive = the rest.

SMILES | USP28 inh | USP17 block | USP30 block
Cc1c(C)n(-c2ccccc2)c2ncn(CC(=O)N(C)Cc3ccccc3)c(=O)c12 | -3 | 53* | -2
CN(C)S(=O)(=O)c1cccc(C(=O)OCc2ccccc2C#N)c1 | 36* | 0 | 22
CNc1cncc(C2CCCN2C(=O)c2cn3cc(C)ccc3n2)n1 (centres undefined) | 0 | -12 | -2
CC(C)C(=O)N1C[C@H]2C[C@H](C(=O)N3CCOCC3)[C@@H](C1C)N2Cc1ccccc1 (some centres undefined) | -4 | -6 | -6
O=C(CCc1ccccc1)N1CCN(c2nc3c(F)cc(F)cc3s2)CC1 | 19 | 16 | 35*
COc1ccc(CN2CCC3(CC2)OCCc2cnc(C)nc23)c(OC)c1 | -1 | -17 | 32*
Cc1cc(C)cc(NC(=O)CSc2ccc(-c3ccncc3)nn2)c1 | 19 | -5 | 55*
N#Cc1cc([N+](=O)[O-])ccc1NCC1COc2ccccc2O1 (centres undefined) | 47* | -8 | -41
COc1ccc(OC)c(CNc2nc(N3CCCC3)nc3c2cnn3C)c1 | -7 | 8 | -25
Cc1cnnn1-c1ccc(C(=O)Nc2ccc(Cl)cc2)cc1 | 50* | 45* | 58*
O=C(COC(=O)c1ccccc1OCc1ccccc1)Nc1cccc2ccccc12 | 30* | 23 | 49*
O=C(CCCc1c[nH]c2ccccc12)Nc1ccccc1N1CCOCC1 | -5 | -6 | -14
CC(=O)Nc1ccc(C(=O)Nc2cccc(-c3noc(C)n3)c2)cc1 | . | 48* | .
CNc1nc(C2CCCN(C(=O)c3cc(C4CC4)on3)C2)nc2c1CCN(C)C2 (centres undefined) | -76 | -27 | -196
CCn1c(CN2CCCC(c3nc(-c4cccnc4)n[nH]3)C2)nc2ccccc21 (centres undefined) | 71* | -42 | -20
Cc1nc(NC2CC2)sc1C(=O)NC1CC1 | 7 | -3 | 3
COc1ccc(C(=O)NCc2cnn3ccccc23)cc1 | -6 | -29 | -24
CCc1nc(-c2ccc(C)c(S(=O)(=O)NC3CCCCC3)c2)no1 | 11 | 11 | 3
Cc1ccc(NC(=O)COc2cccc3c(=O)n(C)ccc23)c(C)c1 | 29 | 10 | -39
COc1cnc(SCc2ccc(Cl)cc2)[nH]c1=O | 2 | 1 | 1
Cc1nn(C)cc1C(=O)NCc1cnc(C2(C)CCCCO2)nc1 (centres undefined) | 1 | 3 | 15
COc1cc2c(cc1OC)C(COc1ccc(F)cc1)N(C(=O)c1cccc3ccccc13)CC2 (centres undefined) | 5 | 5 | -2
CC1CCCN(CCCNC(=O)C2CCN(c3nc4ccccc4[nH]3)CC2)C1 (centres undefined) | 3 | 0 | 9
Cc1ncc(-c2ccc(C)c(S(=O)(=O)Nc3cccc4c3CCCC4)c2)o1 | 24 | 0 | -8
CC1(C)Cc2c(c(N3CCOCC3)nc3sc4c(Nc5ccccn5)ncnc4c23)CO1 | 0 | 10 | 15
SMILES | USP28 inh | USP17 block | USP30 block
CC1CCCCN1CCCNC(=O)c1ccc(N2CCc3ccccc32)s1 (centres undefined) | 56* | 28 | 24
COc1ccc(CCNC(=O)c2cnc3c(-c4cccc(C)c4)c(C)nn3c2C)cc1OC | 39* | 0 | -17
O=C1N(CC2CCCCC2)CCN1c1ccc2c(c1)CCC2 | 12 | 31* | 19
CN(C(=O)Cn1c(=O)n(-c2ccc(Cl)cc2)c(=O)c2c3c(sc21)CCCC3)C1CCCCC1 | 20 | 41* | 32*
COC(=O)C(Cc1ccccc1)NC(=O)C1C2CCCCC21 (centres undefined) | 2 | 3 | 7
Cc1ccccc1Cn1c(=O)n(Cc2ccco2)c(=O)c2ccccc21 | 15 | 28 | 26
Cc1cc2nc(C(F)(F)F)c(=O)n(CC(=O)NCC3CCCO3)c2cc1C (centres undefined) | -1 | 6 | 2
COc1ccc(C(=O)CSc2nnc(-c3cc4ccccc4o3)n2C)cc1 | 0 | 13 | 2
O=C(Nc1ccc2nc3n(c(=O)c2c1)CCCC3)c1ccc2c(c1)OCO2 | 1 | -8 | -42
Cc1cccc(Nc2nc(NC3CCCC3)nc3c2cnn3C)c1 | 13 | 0 | -23
Cc1nn(-c2ccccc2)c2c1C(c1cccnc1)c1c(ncn3nc(-c4cccc5ccccc45)nc13)O2 (centres undefined) | 9 | 16 | 24
Cc1ccc(NC(=O)Cn2cc(S(=O)(=O)N3CCOCC3)ccc2=O)cc1 | -4 | 3 | 13
COc1ccc(/C=C/C(=O)Nc2ccc(OC)nc2)cc1 | 17 | 23 | -45
O=C(Nc1cccc(C(F)(F)F)c1)N1CCC2(CC1)Nc1ccccc1-n1cccc12 | 7 | 21 | 43*
Clc1ccccc1Cn1ncc2c(NCc3cccnc3)ncnc21 | 10 | 0 | -6
CCCCC#CC(O)c1c(-c2ccccc2)nn(C)c1Sc1ccc(Cl)cc1 (centres undefined) | 0 | -2 | -11
Cc1ccccc1Cn1cc(S(=O)(=O)N2CCCC2)ccc1=O | -14 | -7 | -3
O=S(=O)(c1cccc(Cl)c1)N1CCN(c2cnn3cnnc3c2)CC1 | 10 | 43* | 9
CC1=CCC2C3(C)CCC(=O)C(C)(C)C3CCC2(C)C12Cc1c(c(C)c(C)oc1=O)O2 (centres undefined) | 5 | 18 | 24
CC(=O)c1ccc(NS(=O)(=O)c2c(C(=O)N3CCC(C)CC3)c(C)n(C)c2C)cc1 | -7 | -7 | -12
Cc1cc(-c2cnc(N3CCCC3)nc2C2CCN(c3cnccn3)CC2)on1 | -34 | -15 | -96
CCOc1ccc2[nH]c(=O)c(-c3nc4ccc(C)cn4c3NCc3ccccc3)cc2c1 | 32* | 49* | 26
Cc1c(C(=O)NCCN2CCOCC2)oc2ccc(S(=O)(=O)N3CCOCC3)cc12 | 4 | 9 | 14
Cc1ccc(S(=O)(=O)N2CCN3C(=O)[C@@H](Cc4ccccc4)N(C)C(=O)[C@@H]3C2)cc1 | 16 | 18 | 31*
O=C(c1ccc(Cn2c(=O)[nH]c3ccccc3c2=O)cc1)N1CCN(c2ccc(F)cc2)CC1 | 18 | 10 | 48*
SMILES | USP28 inh | USP17 block | USP30 block
CCn1nc(C)c(S(=O)(=O)N2CCN(C(=O)Cc3ccc(F)cc3)CC2)c1C | -11 | 0 | 5
Cc1nnc(-c2cc(S(=O)(=O)Nc3ccccc3Cl)c[nH]2)o1 | -7 | -32 | -76
COc1ccc(S(=O)(=O)NCCSc2ccccc2)cc1Br | 14 | 28 | 37*
COc1ccccc1CC(=O)N1CCC(Cc2ccccc2)CC1 | 8 | 11 | 36*
CCS(=O)(=O)N1CCC(n2c(-c3ccc(OC)cc3)nc3cccnc32)C1 (centres undefined) | -30 | -62 | -104
Cc1cccc(Cn2cc(C(=O)O)c(S(=O)(=O)N3CCCCC3)n2)c1 | 4 | -7 | 12
CCc1ccc(NC(=O)CSc2ncc(S(=O)(=O)c3ccccc3)c(=O)[nH]2)cc1 | 16 | 27 | 38*
CCCc1noc(-c2cccnc2N2CCCN(C(=O)C3CCC3)CC2)n1 | -1 | -6 | -7

Screening data deposited in PubChem by Buhrlage Lab, Dana-Farber Cancer Institute and Novartis Institutes for BioMedical Research (Cambridge, Mass).
